Among the test systems are STK16; STK33; STK35; STK36; STK39; SYK; SgK110; TAOK1; TAOK2; TAOK3; TBK1; TEC; TESK1; TGFBR2; TIE1; TLK1; TLK2; TGFBR1.
Common to all, as to settings: concentration: 1 μM, replicates: in singlicate; n = 1
For another assay, the system named is T1, TAK1.
T1 construct: gene MAP3K7

The next assay relates to T2, TIE2.
T2 construct: gene TEK
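Note: KINOMEscan kinase panel screen.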

As for `Cc1csc(-c2nc(Nc3ccncc3)c3ccccc3n2)n1` [GW869640], the “%Inh” value is 17% in the assay with STK16; 18% with STK33; 0% in the assay on STK35; 0% in the assay with STK36; 0% with STK39; 2% in the assay on SYK. The “%Inh” value was found to be 8% with SgK110; 25% in the assay on TAK1; 36% in the assay with TAOK1; 16% in the assay with TAOK2; 29% with TAOK3; 37% in the assay on TBK1. Besides, the “%Inh” value in the assay on TEC is 9%; in the assay with TESK1 it was 13%; in the assay with TGFBR2, 88%; in the assay with TIE1 it was 36%; in the assay with TIE2, 21%; in the assay with TLK1, 0%. Besides, the “%Inh” value with TLK2 was 1%.

Turning to `Cc1cccc(-c2cc(Nc3ccncc3)c3ccccc3n2)n1` [GSK223675], the “%Inh” value in the assay on STK16 is 19%; in the assay on STK33, 0%; in the assay with STK35, 0%; in the assay with STK36, 0%; in the assay with STK39, 0%; with SYK it was 2%. Also, the “%Inh” value with SgK110 turned out to be 0%; with TAK1 it was 0%; with TAOK1 it was 0%; with TAOK2 it was 0%; with TAOK3 it was 0%; in the assay on TBK1 it was 28%. The “%Inh” value in the assay with TEC was found to be 0%; in the assay with TESK1 it was 63%; with TGFBR2, 0%; with TIE1, 0%; in the assay on TIE2 it was 0%; in the assay with TLK1, 21%. Further, in the assay on TLK2, the “%Inh” value is listed as 0%.

For `COc1ccc(CNC(=O)NC2CCN(c3ccnc(Nc4cc(OC)c(OC)c(OC)c4)n3)C2)cc1` (stereo not shown) [GSK1379748], the “%Inh” value in the assay with STK16 stood at 54%; in the assay with STK33 it was 0%; in the assay with STK35, 0%; in the assay with STK36, 0%; in the assay on STK39, 1%; in the assay on SYK, 21%. Moreover, the “%Inh” value is listed as 0% with SgK110; 0% with TAK1; 0% with TAOK1; 0% in the assay on TAOK2; 0% in the assay on TAOK3; 15% with TBK1. Moreover, the “%Inh” value was 0% with TEC; 2% in the assay with TESK1; 0% with TGFBR1; 0% in the assay on TGFBR2; 20% in the assay with TIE1; 0% in the assay with TIE2. Moreover, the “%Inh” value with TLK1 is on record as 9%; with TLK2 it was 0%.

With `Nc1ncnc2[nH]c(-c3ccccc3)nc12` [AH5015], the “%Inh” value with STK16 came to 0%; in the assay with STK33, 0%; with STK35 it was 0%; in the assay with STK36 it was 4%; in the assay on STK39, 0%; with SYK it was 10%. The “%Inh” value worked out at 0% with SgK110; 0% in the assay with TAK1; 7% with TAOK1; 0% in the assay with TAOK2; 9% with TAOK3; 10% with TBK1. In addition, the “%Inh” value is on record as 28% with TEC; 30% in the assay with TESK1; 10% with TGFBR1; 9% in the assay with TGFBR2; 38% with TIE1; 0% with TIE2. Further, the “%Inh” value with TLK1 and in the assay with TLK2 was 0% each time.

In the case of `CCn1c(-c2cccnc2O)nc2cnccc21` [SB-736715], the “%Inh” value in the assay with STK16, in the assay with STK33, in the assay with STK35, with STK36, with STK39 and with SYK was 0% each time. Besides, the “%Inh” value in the assay on SgK110, in the assay on TAK1, with TAOK1, in the assay with TAOK2, with TAOK3 and in the assay on TBK1 was 0% throughout. For the same compound, the “%Inh” value was 0% in the assay with TEC; 0% in the assay on TESK1; 0% in the assay with TGFBR1; 0% with TGFBR2; 0% with TIE1; 6% with TIE2. The “%Inh” value in the assay with TLK1 and with TLK2 was 0% each time.

Take `CC(C)(C)c1ccc(C(=O)Nc2cn3cc(Cl)ccc3n2)cc1`: the “%Inh” value worked out at 0% in the assay on STK16; 0% in the assay with STK33; 0% with STK35; 0% in the assay with STK36; 0% in the assay on STK39; 17% with SYK. Also, the “%Inh” value is recorded as 0% in the assay with SgK110; 0% in the assay with TAK1; 0% with TAOK1; 10% in the assay with TAOK2; 0% in the assay on TAOK3; 0% with TBK1. Besides, the “%Inh” value with TEC is given as 0%; with TESK1, 0%; in the assay on TGFBR1, 0%; with TGFBR2, 0%; with TIE1, 0%; in the assay with TIE2 it was 13%. The figures for the “%Inh” value in the assay on TLK1 and in the assay on TLK2 were 23% and 0%, respectively.

Consider `Cc1c(O)cccc1Nc1ccnc2ccc(C(F)(F)F)cc12.Cl` [GW466413], for which the “%Inh” value with STK16 is listed as 0%; with STK33 it was 0%; in the assay with STK35, 0%; with STK36, 0%; in the assay on STK39, 3%; in the assay on SYK, 0%. Further, the “%Inh” value with SgK110, with TAK1, in the assay with TAOK1, with TAOK2, in the assay on TAOK3 and in the assay with TBK1 was 0% each time. The “%Inh” value in the assay with TEC is 0%; in the assay on TESK1, 10%; in the assay on TGFBR1 it was 2%; in the assay with TGFBR2 it was 8%; with TIE1 it was 12%; with TIE2, 0%. Moreover, the “%Inh” value in the assay on TLK1 amounted to 14%; with TLK2, 0%.

As to `O=C1NC(=O)C(N2CCc3ccccc32)=C1c1ccccc1Cl` [SB-373598], the “%Inh” value in the assay with STK16 is 58%; in the assay on STK33, 9%; in the assay with STK35, 1%; in the assay on STK36 it was 22%; in the assay with STK39 it was 7%; with SYK, 48%. Moreover, the “%Inh” value is reported as 0% in the assay on SgK110; 7% with TAK1; 15% with TAOK1; 100% in the assay on TAOK2; 15% with TAOK3; 19% in the assay with TBK1. Moreover, the “%Inh” value in the assay with TEC was found to be 0%; in the assay with TESK1, 27%; in the assay on TGFBR1, 9%; in the assay with TGFBR2 it was 10%; in the assay on TIE1, 13%; with TIE2, 6%. The “%Inh” value with TLK1 was 8%; with TLK2 it was 4%.

As for `Fc1cccc(COc2nnc(-c3ccc4c(c3)CCO4)o2)c1`, the “%Inh” value in the assay on STK16 is listed as 7%; in the assay on STK33, 2%; with STK35, 4%; with STK36, 7%; in the assay with STK39, 0%; with SYK, 0%. For the same compound, the “%Inh” value with SgK110 came to 0%; in the assay with TAK1, 7%; with TAOK1 it was 0%; with TAOK2 it was 0%; with TAOK3, 0%; in the assay with TBK1, 0%. For the same compound, the “%Inh” value with TEC amounted to 33%; with TESK1 it was 0%; in the assay with TGFBR1, 10%; in the assay on TGFBR2, 0%; with TIE1 it was 7%; in the assay with TIE2, 0%. Besides, the “%Inh” value in the assay on TLK1 is given as 25%; in the assay on TLK2 it was 0%.

The values are drawn from PMC5540273 (PLoS ONE, 2017).
